Results on one compound are retold here after the supplement of paper PMC6411743.

For the assay, the target named is T1, UniProt Q13188|Q13188-2.
T1 sequence (whole entry): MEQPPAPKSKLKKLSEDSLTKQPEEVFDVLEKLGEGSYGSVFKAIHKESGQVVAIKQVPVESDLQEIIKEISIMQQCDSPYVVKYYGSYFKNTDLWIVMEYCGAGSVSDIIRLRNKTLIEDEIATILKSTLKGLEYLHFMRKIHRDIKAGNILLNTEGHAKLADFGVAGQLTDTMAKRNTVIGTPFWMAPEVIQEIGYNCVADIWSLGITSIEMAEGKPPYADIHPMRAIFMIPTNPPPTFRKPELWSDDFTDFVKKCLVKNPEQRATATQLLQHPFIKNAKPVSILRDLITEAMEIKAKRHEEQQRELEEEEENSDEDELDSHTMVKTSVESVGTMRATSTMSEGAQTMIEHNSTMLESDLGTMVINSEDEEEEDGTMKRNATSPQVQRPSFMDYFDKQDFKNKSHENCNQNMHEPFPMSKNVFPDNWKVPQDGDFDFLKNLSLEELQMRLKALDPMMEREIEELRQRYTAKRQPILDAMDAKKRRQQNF
As to the kind of experiment: NP40-soluble protein abundance relative to vehicle (solubility fold change) (ratio); higher = more soluble protein in presence of GTP. On the procedure: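 Solubility proteome profiling in Jurkat crude lysate. Lysate was treated with Mg-GTP (0.1-10 mM) for 10 min at room temperature and 3 min at 37 °C, then solubilised with 0.8% NP40 and benzonase, followed by ultracentrifugation. Proteins were quantified by TMT10 LC-MS/MS; the value is the NP40-soluble abundance relative to the NP40-processed vehicle, from 3 independent experiments.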

± gives the standard deviation of the averaged measurements. The full data set covers some 5,400 targets. This sample favours those with the largest changes.

In the case of `Nc1nc2c(ncn2[C@@H]2O[C@H](COP(=O)(O)OP(=O)(O)OP(=O)(O)O)[C@@H](O)[C@H]2O)c(=O)[nH]1` [guanosine triphosphate], the NP40-soluble protein abundance runs as follows: (concentration: 0.1mM) 0.978 ± 0.064; (concentration: 0.5mM) 0.985 ± 0.036; (concentration: 1mM) 0.98 ± 0.057; (concentration: 2mM) 0.982 ± 0.048; (concentration: 4mM) 0.96 ± 0.049; (concentration: 6mM) 0.948 ± 0.052. Further, the NP40-soluble protein abundance is, setting by setting: (concentration: 8mM) 0.972 ± 0.071; (concentration: 10mM) 0.973 ± 0.088.
